# In PubChem BioAssay (Tox21):
# Activity calls are given as the source filed them. Calls come from the whole dose curve; as a rule, active = well fitted activation curve with a large enough effect in the repeat runs; inconclusive = weak or mixed curves; inactive = flat fitted curve, though single readings scatter.
# Experiment: A CellTox Green Cytotoxicity Assay to monitor cytotoxicity in HepG2 cells - 0 hour (AID 1224882); note: nearly all actives have a fitted effect of over 35% in size
# Conditions: CellTox Green fluorescence; series mostly up to 76.8 µM; cytotoxicity: at the top concentration
# Excerpt: National Center for Advancing Translational Sciences [NCATS]
# NIH Chemical Genomics Center [NCGC]
# U.S. Environmental Protection Agency [EPA]
# National Institutes of Environmental Health Sciences [NIEHS]
# National Toxicology Program [NTP]
# Cell-based models are critical for drug discovery. Determining the natural cytotoxic effects resulting from test compounds is an essential research activity. A CellTox Green Cytotoxicity Assay to monitor cytotoxicity in real time of continues cell culture during 40 hours of the compound treatment was used to screen Tox21 10K library compounds in HepG2 cells. CellTox Green Cytotoxicity Assay is a nonlytic, homogeneous, biofluorescent method to measure cytotoxicity in cell culture after experimental manipulation. The assay system uses a proprietary asymmetric cyanine dye that is excluded from viable cells but preferentially stains the dead cell's DNA. […] Viable cells produce no appreciable increases in fluorescence. Therefore, the fluorescence signal produced by the binding interaction with dead cell DNA is proportional to cytotoxicity.
# The mixture of HepG2 cell suspension and reagents were dispensed at 600cells/6 ul/well in 1536-well tissue culture treated black solid bottom plates using a Multidrop dispenser. After the assay plates were incubated at a 37 C/5% CO2 incubator for 5 hours, 23 nL of compounds dissolved in DMSO, positive and negative controls was transferred to the assay plate by a pintool work station. The plates were incubated at 37 C for 40 hours. The fluorescence intensity were measured at 0h, 8h, 16h, 24h, 32h and 40h time points using ViewLux plate reader during compound treatment.
# % is set by controls: 0 for no effect and ±100 for the full control effect.
row,Compound,cytotoxicity
1,CCOC(=O)C1=C(C)NC(C)=C(C(=O)OC)C1c1cccc([N+](=O)[O-])c1 (stereo not given),-1.61% [at 35.3 µM] (inactive)
2,CC(C)c1ccc2c(C(C)C)cc(C(C)C)c(S(=O)(=O)O)c2c1,0.991% (inactive)
3,O=C(/C=C/c1ccc(O)c(O)c1)O[C@@H]1C[C@](O)(C(=O)O)C[C@@H](O)[C@H]1O,-12% (inactive)
4,CC(C)(C)c1cc(CO)cc(C(C)(C)C)c1O,3.43% (inactive)
5,OCC1CC2CC1C1CCC(CO)C21 (stereo not given),-2.91% (inactive)
6,CCc1nn(C2CCCCC2)c2cc(C3(C#N)CCC(C(=O)O)CC3)ccc12 (stereo not given),-0.532% (inactive)
7,C=Cc1c(C)c2cc3[nH]c(cc4nc(cc5nc(cc1[nH]2)C(C)=C5CCC(=O)O)C(CCC(=O)O)=C4C)c(C)c3C=C,-6.36% [at 35.3 µM] (inactive)
8,CCCCCCCC/C=C\CCCCCCCC(N)=O,-0.794% (inactive)
9,CC(C)(C)c1ccc(OCC2CO2)cc1 (stereo not given),-9.11% (inactive)
10,Cl/C(=C\n1cncn1)c1ccc(Cl)cc1Cl,-4.64% [at 35.3 µM] (inactive)
11,CC(=O)/C=C/C1C(C)=CCCC1(C)C (stereo not given),-2.56% (inactive)
12,O=[N+]([O-])c1cc[n+]([O-])cc1,2.07% (inactive)
13,COc1ccccc1OC(=O)Oc1ccccc1OC,-11.3% [at 35.3 µM] (inactive)
14,Cc1cc(CC(=O)O)c(C)n1-c1ccc(Cl)cc1,13.9% [at 35.3 µM] (inactive)
15,COCCOCCOCCOCCOC,-1.06% (inactive)
16,NC(N)=N/N=C/c1c(Cl)cccc1Cl,9.37% [at 35.3 µM] (inactive)
17,Cc1ccc(C(=O)C(C)CN2CCCCC2)cc1 (stereo not given),-2.23% [at 35.3 µM] (inactive)
18,CCCCCC(CO)CCC (stereo not given),-0.329% (inactive)
19,Nc1cnn([C@@H]2O[C@H](CO)[C@@H](O)[C@H]2O)c(=O)n1,-1.39% (inactive)
20,COC(Cc1ccccc1)OC,-5.37% (inactive)

row,Compound,cytotoxicity
1,CCCCOC(=O)/C=C\C(=O)OCCCC,-2.51% (inactive)
2,O=C(c1ccccc1)c1ccc2n1CCC2C(=O)O (stereo not given),-0.979% [at 35.3 µM] (inactive)
3,O=C(Cl)c1c(Cl)cccc1Cl,-8.38% (inactive)
4,CC1CCc2cc(F)cc3c(=O)c(C(=O)O)cn1c23 (stereo not given),-1.63% [at 35.3 µM] (inactive)
5,CC(=O)N(CC(=O)N(C)C)c1ccccc1,2.74% [at 35.3 µM] (inactive)
6,Oc1ccc(O)c2c(O)cccc12,-11% (inactive)
7,CC(O)C1CCCCC1 (stereo not given),0.237% (inactive)
8,CCN(CC)CCc1nc(-c2ccccc2)no1,1.08% [at 35.3 µM] (inactive)
9,CN1CCN(C2=Nc3cc(Cl)ccc3Nc3ccccc32)CC1,-2.1% [at 35.3 µM] (inactive)
10,CCCOc1ccc2nc(NC(=O)OC)[nH]c2c1,1.31% [at 35.3 µM] (inactive)
11,CCN(CC)CCNC(C(=O)OCCC(C)C)c1ccccc1 (stereo not given),-12.2% [at 35.3 µM] (inactive)
12,COc1ccc2[nH]c(S(=O)Cc3ncc(C)c(OC)c3C)nc2n1 (stereo not given),3.62% [at 35.3 µM] (inactive)
13,CCN(CC)C(C)=O,2.09% (inactive)
14,C1CCC2OC2C1 (stereo not given),-1.23% (inactive)
15,CCCCCCCCCC(=O)OCC,-0.576% (inactive)
16,O=C1c2cccc(O)c2C(=O)c2c(O)cc(CO)cc21,1.52% (inactive)
17,CC[C@@H]1C[C@H](N(Cc2cc(C(F)(F)F)cc(C(F)(F)F)c2)C(C)=O)c2cc(C(F)(F)F)ccc2N1C(=O)OC(C)C,2.96% (inactive)
18,O=CNc1ccccc1,-0.858% (inactive)
19,N#Cc1c(F)cccc1F,0.338% (inactive)
20,CC(C)(C)C(=O)OCOP(=O)(COCCn1cnc2c(N)ncnc21)OCOC(=O)C(C)(C)C,-2.83% [at 35.3 µM] (inactive)
